Assay outcomes (PubChem BioAssay)
A selection: hits, their analogues and other compounds. The true share with any hit is near 0.34%.
Vif-APOBEC3F blk – blocks the Vif interaction with APOBEC3F | Potency, µM (titrated, usually from 46.1 µM) | HeLa A3F-eYFP + Vif (tagged APOBEC3F with the HIV-1 protein that degrades it), YFP fluorescence increase | actives 0.2% (n = 390,000); also: nearly all actives have a fitted effect of over 65% in size
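HeLa cells stably expressing Vif plus C-terminally eYFP-tagged A3F were seeded, incubated overnight at 37 deg C, dosed with compound, incubated overnight again at 37 deg C. Yellow fluorescence (Ex 488/Em 500-530) reported blocked Vif-mediated A3F-eYFP degradation.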
Vif-A3G inh – inhibitors of Vif-APOBEC3G interaction. Q9HC16. HeLa A3G-eYFP + Vif (tagged APOBEC3G with the HIV-1 protein that degrades it), YFP fluorescence, overnight. Potency, µM (top dose mostly 46.1 µM), actives largely listed as inhibitors. actives 0.076% (n = 410,000); also: nearly all actives have a fitted effect of over 60% in size
Target sequence (Q9HC16 whole entry, looked up): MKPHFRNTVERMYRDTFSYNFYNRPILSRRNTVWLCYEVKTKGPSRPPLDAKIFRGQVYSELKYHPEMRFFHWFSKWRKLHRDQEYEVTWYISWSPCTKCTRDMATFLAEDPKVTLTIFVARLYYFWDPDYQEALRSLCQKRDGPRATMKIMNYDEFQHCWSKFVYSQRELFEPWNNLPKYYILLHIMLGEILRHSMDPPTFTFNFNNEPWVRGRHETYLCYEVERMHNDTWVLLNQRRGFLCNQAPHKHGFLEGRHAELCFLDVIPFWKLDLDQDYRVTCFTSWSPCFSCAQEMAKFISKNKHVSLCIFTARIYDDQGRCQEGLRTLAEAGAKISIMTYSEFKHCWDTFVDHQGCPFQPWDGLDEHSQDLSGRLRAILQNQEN
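Read-out is eYFP fluorescence (Ex 488/Em 500-530) from Vif-expressing HeLa A3G-eYFP cells; more signal means A3G escaped Vif-mediated degradation. Cells plated overnight, compound pinned in, incubated overnight at 37 deg C.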
Epigenetic reg – derepresses silenced GFP reporter in murine cells; murine LDR cells, GFP reporter derepression, 30 h; Potency, µM (highest dose often 53.9 µM), most hits filed as activators; actives 0.2% (n = 280,000); AID 1865; also: nearly all actives have a fitted effect of over 60% in size
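Derepression of a silenced CMV-GFP reporter in murine LDR cells is scored by enumerating GFP-positive cells with a laser-scanning microplate cytometer after 30 hours of treatment at 37 C.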
Parental c127i – counter-screen for epigenetic modulators: effect in parental c127i cells. shares compounds with Epigenetic reg. mouse c127i parental cells, fluorescent cell count, 30 h. Potency, µM, actives largely listed as activators. actives 20% (n = 60)
HCC4017 tox – HCC4017 cytotoxicity of epigenetic modulator hits. shares compounds with Epigenetic reg. HCC4017 NSCLC viability, CellTiter-Glo ATP luminescence, 72 h. Potency, µM (top dose mostly 46.1 µM), actives largely listed as cytotoxic. actives 30% (n = 45). AID 493071
H358 viab – epigenetic modulators: cytotoxicity in H358 lung cancer cells; shares compounds with Epigenetic reg; Potency, µM (doses to about 46.1 µM), usual class: cytotoxic; actives 30% (n = 45); H358 NSCLC viability, ATP luminescence, 72 h; AID 493074
A number is an active result; 0 = inactive; ? = inconclusive; - = no result given. Calls follow the shape of the dose curve; as a rule, active = well fitted curve in the direction sought with a large enough effect; inconclusive = small, poorly fitted or top-dose-only effect, or another doubt; inactive = no such curve, though single readings can be large; an effect the other way counts as inactive or inconclusive.

SMILES	Vif-APOBEC3F blk	Vif-A3G inh	Epigenetic reg	others
O=c1c(O)c(-c2cccs2)oc2ccccc12	2.82µM	?	0
C=C1C=C(C(F)F)n2ncc(C(=O)NCCc3ccc(Cl)cc3)c2N1	-	0	-
CCSc1ncc(Cl)c(C(=O)Nc2sc3c(c2C(=O)NC)CCCC3)n1	?	0	7.1µM
Cc1cccc(N2CCN(S(=O)(=O)c3cc(C(=O)Nc4ccc(Oc5ccccc5)cc4)ccc3F)CC2)c1C	0	0	0
CN(C)c1ccc(/C=C/c2c[n+](C)cc3ccccc23)cc1	-	0	-
Cc1ccc(NC(=S)NC(C)CCc2ccccc2)cc1C (centres undefined)	0	0	0
CCOCCc1nnc(NC(=O)C(=O)c2cc(C)n(-c3ccc(C)c(C)c3)c2C)s1	0	0	0
O=[N+]([O-])c1ccc(O)c(/C=N/NC(=S)Nc2ccc(Cl)cc2Cl)c1	?	0	0
COc1ccccc1Oc1nc2c(C)cccn2c(=O)c1/C=C(\C#N)c1nc2ccccc2[nH]1	0	0	13µM
CCOC(=O)c1cc(-c2ccccc2)sc1NC(=S)Nc1cc(C)ccn1	8.9µM	0	0
COc1cccc(N2CCN(S(=O)(=O)c3ccc(-n4cnnn4)cc3)CC2)c1	0	0	?	Parental c127i=0;HCC4017 tox=0;H358 viab=0
O=c1c2c3c(sc2n(Cc2cc(=O)n4ccccc4n2)c(=O)n1-c1ccc(Cl)cc1)CCC3	0	0	?
COc1ccc(C(=O)c2sc3nc(C)cc(-c4cccs4)c3c2N)cc1	22.4µM	12.6µM	0
CCOC(=O)/C=C(\C)Sc1cc(=O)oc2ccccc12	0	0	0
Cc1cc(C)n2nc(SCC(=O)Nc3cc(Cl)ccc3C)nc2n1	0	0	0
Cc1cccc(C)c1NC(=S)NC(C)CCc1ccccc1 (centres undefined)	7.1µM	0	0
Cc1cc(C)c2oc(-c3cccc(NC(=O)COc4ccc(Cl)cc4C)c3C)nc2c1	-	0	-
Fc1ccc(/C=C/c2nccc3ccccc23)cc1	-	0	-
CN1C(=O)/C(=C/c2ccccc2OCc2ccccc2)NC1=S	0	0	0
Cc1cccn2c(=O)c(/C=C(\C#N)C(N)=O)c(Oc3ccccc3)nc12	0	0	0
Cc1cc(C(=O)CSc2cccc[n+]2[O-])c(C)n1-c1ccc(Br)cc1	-	-	0
CCCCn1c(N)c(N(CCC(C)C)C(=O)COC(=O)c2ccc([N+](=O)[O-])s2)c(=O)[nH]c1=O	?	0	-
Cc1ccc(S(=O)(=O)c2cc3ccccc3oc2=Nc2ccc3c(c2)OCO3)cc1	22µM	0	0
COc1ccc(-n2nc3c(N4CCCC(C(=O)NCc5ccccc5C)C4)nnc(C)c3c2C)cc1 (centres undefined)	0	?	0
O=C(NC1CC1)c1ccc2nc(-c3ccco3)c(-c3ccco3)nc2c1	-	0	-
SMILES	Vif-APOBEC3F blk	Vif-A3G inh	Epigenetic reg	others
O=[N+]([O-])/C(C=Nc1ccccc1O)=C\Nc1ccccc1O	0	0	?	Parental c127i=0;HCC4017 tox=0;H358 viab=?
O=C1c2ccccc2-c2onc3c(N4CCN(C5CCCCC5)CC4)cc(NCCO)c1c23	?	?	0
CC1=C(/C=C/C(=C/C=C/C(C)=C/C(=O)O)c2ccc(C)cc2)C(C)(C)CCC1	-	-	0
CCC(=O)Nc1ccccc1-c1nc2ccccc2[nH]c1=O	0	0	-
COC(=O)c1ccccc1NC(=O)c1cnn2c1NC(=C1CC1)C=C2C(F)F	-	0	-
COc1cccc(N=Cc2c(O)n(-c3cccc(C)n3)c(=O)c3ccccc23)c1	0	0	0
COc1ccc(N2CCN(S(=O)(=O)c3ccc(OC)cc3)CC2)cc1	0	0	0
CCOC(=O)c1ccc(NC(=O)CSc2nc(-c3ccc(F)cc3)cc(C(F)(F)F)c2C#N)cc1	?	0	7.1µM
N#Cc1nc(-c2ccc(COc3ccccc3)o2)oc1NCc1ccccc1	0	0	0
CC(C)(C)n1ncc2c(=O)n(Cc3ccc(F)c(F)c3F)cnc21	-	0	-
Cn1c(/C=C/c2ccccc2)nc2ccccc2c1=O	0	0	-
C(=C\c1c[nH]c2ccccc12)/c1nccc2ccccc12	-	8.91µM	-
COc1cccc(/C=N/Nc2nc(Nc3ccccc3)nc(-n3nc(C)cc3C)n2)c1O	0	0	2.5µM	Parental c127i=0;HCC4017 tox=2.5µM;H358 viab=4.4µM
O=C(CNC(=O)C(c1ccccc1)c1ccccc1)OCC(=O)c1ccc2ccccc2c1	-	0	-
CN(C)c1ccc(C2C=C(c3ccc(Cl)cc3OC(F)F)Nc3ncnn32)cc1 (centres undefined)	-	8.9µM	0
CCOc1ccc(-c2cc(C(F)(F)F)c(C#N)c(SCC(=O)Nc3ccccc3)n2)cc1	?	13µM	?
Cc1cc(-c2cccs2)c2c(N)c(C(=O)c3ccc4c(c3)OCO4)sc2n1	0	0	0
C/C=C/c1ccc(OCC(=O)OCC(=O)NC2CC2)c(OC)c1	0	0	?	Parental c127i=0;HCC4017 tox=0;H358 viab=0
Cc1cc(NCc2ccccn2)n2nc(C)c(-c3ccccc3)c2n1	0	0	?
COc1ccc(/C=C/C(=O)Nc2ccc3nc(N4CCC(C)CC4)cc(C)c3c2)cc1	0	0	22µM
Oc1ccccc1Nc1nc2ccccc2n2nnnc12	-	-	12.6µM
CC1CCN2c3ccccc3CC3(C(=O)OC(C)(C)OC3=O)C2C1 (centres undefined)	-	0	-
CN(C)CCCNc1cc(N2CCN(C3CCCCC3)CC2)c2noc3c2c1C(=O)c1ccccc1-3	4.5µM	?	0
CCSc1ncc(Cl)c(C(=O)Nc2sc3c(c2C(=O)OC)CCCC3)n1	-	0	-
C=C1C=C(C)n2ncc(C(=O)Nc3cccc(C(=O)Nc4cccc(C(F)(F)F)c4)c3)c2N1	-	0	-
SMILES	Vif-APOBEC3F blk	Vif-A3G inh	Epigenetic reg	others
CCCCN(C(=O)c1ccc([N+](=O)[O-])s1)c1c(N)n(CCCC)c(=O)[nH]c1=O	13µM	0	-
CCOC(=O)c1c(NC(C)=O)c2c3c(sc2n1Cc1cc(C)ccc1C)CCCC3	-	-	0
Cc1cccc(NC(=O)c2c(C)cc(C)nc2SCC(=O)Nc2c(C)cc(C)cc2C)c1	0	0	?
O=S(=O)(c1ccc(F)cc1)N1CCN(c2nc(-c3cccs3)nc3cc(Cl)ccc23)CC1	-	0	-
O=C1c2ccccc2C(=O)c2c(Nc3ccc(CCO)cc3)ccc(O)c21	0	0	0
CCOc1cc(/C=C2\C(=N)N3N=C(S(=O)(=O)CC)SC3=NC2=O)ccc1OC(=O)c1ccco1	?	0	-
COc1cc(/C=C(\C#N)c2nc3ccccc3s2)ccc1OCC(=O)Nc1ccccc1	?	10µM	3.2µM
COc1ccc(N=Cc2c(O)n(-c3cccc(C)n3)c(=O)c3ccccc23)c(OC)c1	10µM	?	13µM
COc1ccc(N=c2oc3c(OC)cccc3cc2C(=O)NCc2ccco2)cc1OC	?	0	12.6µM
CSCC[C@H](NC(=O)[C@H](Cc1ccccc1)NC[C@@H](NC[C@@H](N)CS)C(C)C)C(=O)O	-	-	0
O=C(CSc1cccc[n+]1[O-])c1ccccc1Br	0	0	3.5µM	Parental c127i=0;HCC4017 tox=0;H358 viab=0
